The values below come from PubChem BioAssay AID1878 (Sanford-Burnham Center for Chemical Genomics, 2009).

The structures appear in SMILES notation. In all, about 1,000 compounds went through this assay and about 200 (20%) were called active. Cut-off read from the data, not from the text of the source: active = inhibition above about 55%; inactive = the rest. Not all results are given here. Entries with a potency or affinity are not part of this list.

Dual specificity protein phosphatase 3 (Homo sapiens), sequence (P51452 whole entry, looked up): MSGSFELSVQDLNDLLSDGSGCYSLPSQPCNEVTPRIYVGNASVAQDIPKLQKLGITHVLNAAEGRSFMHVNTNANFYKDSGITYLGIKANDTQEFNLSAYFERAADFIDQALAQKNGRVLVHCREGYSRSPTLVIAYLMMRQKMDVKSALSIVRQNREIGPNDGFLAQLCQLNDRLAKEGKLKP

The assay has as its target Dual specificity protein phosphatase 3 (Homo sapiens) (UniProt P51452). The assay is described as follows: VHR1 phosphatase inhibitors, biochemical (AID 1878). As to conditions: recombinant VHR phosphatase, fluorogenic substrate; at 13.3 µM; hits give high values.
Turning to `COC(=O)C1(C)NC(c2ccc(Cl)cc2)C2C(=O)N(c3ccccc3)C(=O)C21` (stereo not drawn), the inhibition (usually the relative decrease from the control value, in per cent) was -6.5% (inactive).

Consider `COc1ccccc1NC(=O)C1CCCN(S(=O)(=O)c2ccc3c(c2)CC(C)N3C(C)=O)C1` (stereo not drawn), for which the inhibition was 17.3% (inactive).

For the molecule `Cc1ccc(S(=O)(=O)N(C)C)cc1NC(=O)CN1CCCC1`, the inhibition is -0.5% (inactive).

In the case of `CC(C)c1ccc(NC(=O)N2CCN(S(=O)(=O)c3ccccc3)CC2)cc1`, the inhibition was 0% (inactive).

Consider `CN1CCCN(C(=O)c2cccc(Cl)c2)CC1`, for which the inhibition was -8.6% (inactive).

For the molecule `CNS(=O)(=O)c1cn(CC(=O)NCc2ccc(N(C)C)cc2)cc1S(=O)(=O)NC`, the inhibition is 5.7% (inactive).

On to `Clc1ccc(Cl)c(OCCCCN2CCCCC2)c1`, for which the inhibition was -4.8% (inactive).

On to `CCOc1ccccc1N(C(=O)c1ccco1)C(C(=O)NC1CCCC1)c1cccs1` (stereo not drawn), for which the inhibition was 14.1% (inactive).

Regarding `CCC1CCCCN1CCCNC(=O)Cn1ncn2nc(-c3ccc(OC)cc3)cc2c1=O` (stereo not drawn), the inhibition is -4% (inactive).

For the molecule `CC1CCCC(C)N1/N=C/c1ccc(O)c(O)c1` (stereo not drawn), the inhibition was 2.9% (inactive).

Regarding `NS(=O)(=O)c1ccc(NC(=S)NC2CCCCCC2)cc1`, the inhibition is 56.7% (active).

Regarding `O=C(CCCC(=O)N(CC(=O)NC1CCCC1)c1cccc(F)c1)Nc1ccccn1`, the inhibition is -10.4% (inactive).

For the molecule `Cc1ccc(-c2nn3c(C)nnc3s2)cc1NC(=O)c1ccc(-c2ccc(Cl)cc2Cl)o1`, the inhibition is 99.7% (active).

In the case of `O=C1CCC(C(=O)N2CCCC2)CN1Cc1cccc(C(F)(F)F)c1` (stereo not drawn), the inhibition is -14.6% (inactive).

For `Cn1c(=O)oc2cc(S(=O)(=O)N3CCCC(C(=O)NCc4ccc5c(c4)OCO5)C3)ccc21` (stereo not drawn), the inhibition is 9.1% (inactive).

With `CCOc1ccc2nc(N3CCCC(C(=O)NCCCN4C(C)CCCC4C)C3)sc2c1` (stereo not drawn), the inhibition is -12.1% (inactive).

With `CCc1ccc(/C=C2/SC(=S)N(CCC(=O)Nc3ccc(C(=O)O)cc3)C2=O)cc1`, the inhibition is 87.1% (active).

Turning to `Cc1ccc(C)c(Nc2ccc3nonc3c2[N+](=O)[O-])c1`, the inhibition was -8.6% (inactive).

Turning to `CCC1CCCCN1CCCNC(=O)c1ccc2c(c1)NC(=O)CN2C` (stereo not drawn), the inhibition was -26.5% (inactive).

As to `CC1CCCN(CCCNC(=O)C2CC(=O)N(CCc3ccccc3)C2)C1` (stereo not drawn), the inhibition is -5.4% (inactive).

Turning to `COc1cccc(CNC(=O)CCNS(=O)(=O)c2ccc3c(c2)oc(=O)n3C)c1`, the inhibition is -4.6% (inactive).

`C=CCNC(=O)c1ccc(CN2CCC(Cc3ccccc3)CC2)cc1`: the inhibition is -11.1% (inactive).

Regarding `COCCNC(=O)CN1N=C(c2ccc(C)cc2)CCC1=O`, the inhibition is 6.3% (inactive).

As for `Clc1ccc2ccc3cccnc3c2n1`, the inhibition was -16.7% (inactive).

`Oc1ccc(/C=N/Nc2ncc(Cl)cc2Cl)cc1`: the inhibition was 14.3% (inactive).

As to `O=C(CN1CCN(S(=O)(=O)c2ccc(Br)cc2)CC1)c1ccc(O)c(O)c1`, the inhibition was -4.1% (inactive).

Take `CCOC(=O)C1CCCN(CC(=O)Nc2nccs2)C1` (stereo not drawn): the inhibition was 23.9% (inactive).

On to `CCOc1ccc(C(=O)OCC(=O)NCc2ccco2)cc1OCC`, for which the inhibition was 3.1% (inactive).

As for `CC(=O)c1ccc(NC(=O)c2ccc3nc(-c4ccco4)c(-c4ccco4)nc3c2)cc1`, the inhibition is 92.7% (active).

For the molecule `CCn1c(SCC(=O)N2CCOCC2)nc2c(c1=O)SC(C)C2` (stereo not drawn), the inhibition was -2.5% (inactive).

As to `CCOc1ccc(C(=O)N2CCN(CCc3ccccc3)CC2)cc1OCC`, the inhibition was 1.8% (inactive).

`CN1CCN(c2nc(-c3ccccc3Cl)nc3ccccc23)CC1`: the inhibition is 5.7% (inactive).

As to `CCCCCc1nnc(NC(=O)Cc2ccc([N+](=O)[O-])cc2)s1`, the inhibition was 4.4% (inactive).

Consider `O=C(C1CC1)N1N=C(c2cccc(Br)c2)CC1(O)C(F)(F)F` (stereo not drawn), for which the inhibition is 2.7% (inactive).

In the case of `OC(CN1CCC(Cc2ccccc2)CC1)c1ccccc1` (stereo not drawn), the inhibition was 3.5% (inactive).

Regarding `O=C(Nc1c(C(=O)N2CCC(N3CCCCC3)CC2)oc2ccccc12)c1ccc(F)cc1`, the inhibition was -2.2% (inactive).

Regarding `CCOc1cc(/C=N/NC(=O)c2ccc(-c3csc(Nc4ccc(C)cc4)n3)cc2)ccc1OCC(=O)O`, the inhibition is 75.5% (active).

With `Cc1ccc(C)c(NC(=O)C(c2ccccc2)N2CCOCC2)c1` (stereo not drawn), the inhibition was 6.5% (inactive).

Take `O=C(c1cc(C2CC2)on1)N1CCCC(N2CCN(c3ccc(F)cc3)CC2)C1` (stereo not drawn): the inhibition was 0.4% (inactive).

`COCCNC(=O)c1cccc(OC2CCN(C(C)COc3ccccc3)CC2)c1` (stereo not drawn): the inhibition is -14.8% (inactive).

In the case of `CCOc1ccc(CNC(=O)C(=O)c2cn(CC(=O)N3CCOCC3)c3ccccc23)cc1OC`, the inhibition was -5.3% (inactive).

As for `COc1cc(NC(=O)CN2C(=O)COc3ccc(S(=O)(=O)N4CCCCC4)cc32)cc(OC)c1`, the inhibition is -1.8% (inactive).

Turning to `NC(=O)c1ccc(C(=O)N/N=C/c2cccc(Oc3ccccc3)c2)cc1`, the inhibition was -0.5% (inactive).

For the molecule `COCCN(CC1CCCN(C2Cc3ccccc3C2)C1)C(=O)CSC` (stereo not drawn), the inhibition is -11.6% (inactive).

On to `COc1ccc(CN2C(=O)c3cccnc3C2=O)cc1S(=O)(=O)NC1CCCCC1`, for which the inhibition is -2.5% (inactive).

Consider `C[C@]1(CO)CCC[C@@]2(C)C1CC[C@@H](CO)[C@@H]2CCc1ccoc1` (stereo partly drawn), for which the inhibition was -0.3% (inactive).

For the molecule `CCCn1c2ccccc2c2cnn(CC(=O)NCCCN3CCCC(C)C3)c(=O)c21` (stereo not drawn), the inhibition was -8.7% (inactive).

As for `Cc1c(C)c2ccc(OCC(=O)NCCCn3ccnc3)c(C)c2oc1=O`, the inhibition was -9.5% (inactive).

For the molecule `CCCCN(C)CCNC(=O)CCn1nc(-c2ccc(C)cc2)ccc1=O`, the inhibition was 49.7% (inactive).

Take `O=C(COc1ccccc1)NCCc1cnc[nH]1`: the inhibition was -4.2% (inactive).

In the case of `COc1ccc(C2NN=C(c3ccc(C)cc3)S2)cc1` (stereo not drawn), the inhibition was -9.5% (inactive).

With `Cc1ccc(CN2CCN(Cc3cccc(C)n3)CC2CCO)cc1` (stereo not drawn), the inhibition was 3.8% (inactive).

For `CC1Sc2ccc(S(=O)(=O)CCC(=O)N(C)Cc3ccco3)cc2NC1=O` (stereo not drawn), the inhibition is -2.5% (inactive).

Consider `O=C(N/N=C/c1cc(Br)cc([N+](=O)[O-])c1O)c1ccc(NC(=O)c2ccc(F)cc2)cc1`, for which the inhibition was 95.6% (active).

For the molecule `C/C(=N\NC(=O)C(=O)Nc1ccc(C)c(Cl)c1)c1ccncc1`, the inhibition is 91.6% (active).

Consider `COc1ccc2nc(C)cc(SCC(=O)N/N=C/c3c(OC)ccc4ccccc34)c2c1`, for which the inhibition is 92% (active).

For `COc1cccc(NC(=O)CN(C)S(=O)(=O)c2ccc3[nH]c(=O)oc3c2)c1`, the inhibition was 9% (inactive).

With `COc1ccc(N2CCN(c3ncnc4scc(-c5ccccc5)c34)CC2)cc1`, the inhibition is 16.6% (inactive).

With `COCCN(C(=O)CCC(=O)Nc1nccs1)C(C(=O)NCCC(C)C)c1ccc(OC)cc1` (stereo not drawn), the inhibition is -22% (inactive).

For `Cc1ccc(S(=O)(=O)N(C)C)cc1NC(=O)COC(=O)/C=C/c1cnc2ccccc2n1`, the inhibition is 10.1% (inactive).

As for `Cc1nc([N+](=O)[O-])cn1Cc1cccc2ccccc12`, the inhibition is -13.3% (inactive).

Take `S=c1[nH]nc(-c2ccccc2)n1/N=C/c1c[nH]c2ccccc12`: the inhibition is 1.6% (inactive).

Regarding `CC(C)CCNC(=O)CN(C(=O)CCC(=O)Nc1ccccn1)c1ccc2c(c1)OCCO2`, the inhibition was 5.2% (inactive).

Regarding `COc1ccccc1N1CCN(S(=O)(=O)c2ccc3c(c2)CC(C)N3C(C)=O)CC1` (stereo not drawn), the inhibition is 2.4% (inactive).

Consider `CCC1CCCCN1CCCNC(=O)CNC(=O)c1nn(-c2ccc(OC)c(Cl)c2)c(=O)c2ccccc12` (stereo not drawn), for which the inhibition is -5.3% (inactive).

For `Clc1nccnc1N/N=C/c1ccc(Br)cc1`, the inhibition was 1.6% (inactive).

Regarding `COc1cccc(NC(=O)CCc2nc(-c3cccs3)no2)c1`, the inhibition was 11.2% (inactive).

Consider `CC(=O)c1ccc(NC(=O)CCn2c(=S)oc3ccccc32)cc1`, for which the inhibition is 40.7% (inactive).

Regarding `COC(=O)c1ccccc1NC(=O)CCS(=O)(=O)c1ccc(Br)cc1`, the inhibition was 89.7% (active).

Take `CCOC(=O)CN(C)Cc1cn[nH]c1-c1ccc2cc(OC)ccc2c1`: the inhibition was 4% (inactive).

With `O=C(NCc1ccc(F)cc1)C1CCN(S(=O)(=O)c2cccc3nonc23)CC1`, the inhibition is 4.8% (inactive).

For `COc1cc(/C=C(\C#N)C(=O)Nc2ccc(C(=O)O)cc2)ccc1OC(=O)c1cccc(F)c1`, the inhibition was 67.8% (active).

Consider `CCCCN(CC)CCNC(=O)C1CCN(S(=O)(=O)c2cccc3nsnc23)CC1`, for which the inhibition was 8.4% (inactive).

Turning to `COc1ccc2c(c1)C(=NNC(=O)c1ccccn1)c1cc(OC)ccc1-2`, the inhibition is 99.3% (active).

In the case of `Cn1cc(Cl)c(C(=O)Nc2nccs2)n1`, the inhibition was 25.2% (inactive).

In the case of `COc1ccc(C(=O)CCC(=O)Nc2ccc(N3CCCCC3)cc2)cc1OC`, the inhibition is -1.2% (inactive).

As for `CN(Cc1ccccc1)C(=O)COC(=O)COc1ccc(C#N)cc1`, the inhibition is -2.2% (inactive).

For `Cc1ccc(NC(=O)NN2CCN(C)CC2)cc1C`, the inhibition was -0.5% (inactive).

Consider `Cc1ccc2nc(-c3ccncc3)cc(C(=O)Nc3ccc(OC(F)F)cc3)c2c1`, for which the inhibition was 69.1% (active).

As for `CC1CCCCN1CCCNC(=O)CN1C(=O)c2cccnc2Oc2ccc(Cl)cc21` (stereo not drawn), the inhibition was -4.5% (inactive).

In the case of `O=C(NCCc1ccccc1)C1CC(=O)N(CCc2ccccc2)C1` (stereo not drawn), the inhibition was -8.3% (inactive).

For `Cc1cc(=O)oc2c3c(cc(OCC(=O)NCC(=O)N[C@H](C(=O)O)C(C)C)c12)OC(C)(C)CC3`, the inhibition was 9.6% (inactive).

Consider `CSc1ncc(C(=O)Nc2cc(C)ccc2C)c(C)n1`, for which the inhibition is -5.1% (inactive).
